Screens deposited in PubChem by National Center for Advancing Translational Sciences (NCATS).
HT1080NT lethal: kills 2HG-producing HT-1080-NT fibrosarcoma cells; AID 686970; Potency, µM (doses to about 46.1 µM), inactives show at the highest dose activity, negative = less viability, most hits filed as cytotoxic; HT-1080-NT fibrosarcoma viability, CellTiter-Glo ATP luminescence, 48 h; 1.6% of 360,000 active;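 note: NT is the 2HG producing partner of a matched IDH1 knockdown line; 0% = DMSO-treated cells and -100% = media-only wells without cells; nearly all actives have a fitted effect of over 55% in size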
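Read-out is CellTiter-Glo luminescence after 10 minutes at room temperature, following 48 hours' compound treatment of HT-1080-NT cells (750 cells/well, RPMI, 5% FBS, 37 degrees C).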
KB-V1 MDR tox: kills drug-selected multidrug resistant KB-V1 cells. KB-V1 MDR cells viability, CellTiter-Glo, 72 h. Potency, µM (highest dose often 46.1 µM), hits mostly cytotoxic. 3.4% of 400,000 active. AID 1347076; note: nearly all actives have a fitted effect of over 60% in size
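KB-V1 cells (P-gp-expressing MDR subline of KB-3-1) in phenol-red-free DMEM with 10% FBS were exposed to library compounds over a concentration series for 72 h at 37 degrees C. Viability read by CellTiter-Glo luminescence; concentration-effect curves fitted after normalization.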
DT40 TDP1 CPT: DT40-hTDP1 cell growth loss with CPT. Potency, µM (highest dose often 46.2 µM), for inactives: top-dose activity change, negative = growth inhibition, actives largely listed as inhibitors. 12% of 420,000 active. chicken DT40 Tdp1-/-;hTDP1 cells + 20 nM CPT, ATP luminescence, 48 h; note: nearly all actives have a fitted effect of over 55% in size
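Chicken DT40 Tdp1-/- cells complemented with human TDP1, 400 cells/well, exposed to compounds plus 20 nM camptothecin for at least 48 h at 37 C; viability read as ATP content by CellTiter-Glo luminescence.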
HT1080 IDH1KD tx: HT-1080 IDH1 knockdown cell toxicity (counter line). HT-1080 IDH1 knockdown viability, ATP luminescence, 48 h. Potency, µM (doses to about 46.1 µM), without a hit: at the highest dose activity, negative = toxicity, hits mostly cytotoxic. 2% of 360,000 active;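 note: 0% = DMSO wells and -100% = cell-free medium wells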
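Luminescent ATP read-out (CellTiter-Glo, 10 min at room temperature) after 48 h compound exposure at 37 °C gave viability of IDH1-knockdown HT-1080 cells. Activity was normalised to DMSO and cell-free wells, then fitted as concentration-response curves.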
DT40 TDP1 no CPT: qHTS for Inhibitors of human tyrosyl-DNA phosphodiesterase 1 (TDP1): qHTS in cells in absence of CPT | Potency, µM (doses to about 46.2 µM), inactives show top-dose activity change, negative = growth inhibition, hits mostly inhibitors | AID 686978, 2013 | DT40 Tdp1-/- hTDP1 cells, no CPT, ATP luminescence, 48 h | 15% of 420,000 active; note: nearly all actives have a fitted effect of over 55% in size
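Chicken DT40 Tdp1-/- cells complemented with human TDP1, screened without camptothecin (DMSO vehicle only), 400 cells/well. Compounds pin-transferred, cells incubated at 37 °C for at least 48 hr. Growth read as ATP-dependent luminescence (CellTiter-Glo, 30 min at RT).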
KB-3-1 tox: KB-3-1 parental cell cytotoxicity | KB-3-1 viability, CellTiter-Glo ATP luminescence, 72 h | Potency, µM (highest dose often 46.1 µM), hits mostly cytotoxic | 1.4% of 400,000 active; note: nearly all actives have a fitted effect of over 60% in size
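Multi-concentration cytotoxicity screen in KB-3-1 cells grown in DMEM lacking phenol red with 10% FBS. After 72 h at 37 °C with compound, ATP-dependent luminescence was recorded.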
Starred values were filed as active, the others as inactive. Most compounds without a hit are left out; they make up all but 19% or so of the library. Calls come from the whole dose curve; as a rule, active = well fitted curve in the direction sought with a large enough effect; inconclusive = small, poorly fitted or top-dose-only effect, or another doubt; inactive = no such curve, though single readings can be large; an effect the other way counts as inactive or inconclusive. Unless noted, % is set by controls: 0 for no effect and ±100 for the full control effect; potency is the fitted concentration of half-maximal effect.

`COC(=O)[C@@]1(Cc2ccc(F)cc2)[C@H]2c3cc(C(=O)N(C)C)n(CCO)c3C[C@H]2CN1C(=O)c1ccccc1` gave HT1080NT lethal 10.5%, KB-V1 MDR tox inactive, DT40 TDP1 CPT -8.3%, HT1080 IDH1KD tx 3.6%, DT40 TDP1 no CPT -24.5% and KB-3-1 tox inactive.
For CCOC(=O)CS(=O)(=O)c1nc(-c2ccc(F)cc2)cc(C(F)(F)F)n1 the results were HT1080NT lethal 6.51µM*, KB-V1 MDR tox inactive, DT40 TDP1 CPT 0.517µM*, HT1080 IDH1KD tx 13µM*, DT40 TDP1 no CPT 0.82µM* and KB-3-1 tox 3.26µM*.
COc1ccc(C=C2CCC3C(=O)CCCC3(C)C2=O)cc1 (stereo not drawn) was read as HT1080NT lethal -7.8%, KB-V1 MDR tox inactive, DT40 TDP1 CPT -1.0%, HT1080 IDH1KD tx -10.8%, DT40 TDP1 no CPT inconclusive and KB-3-1 tox inactive.
Screening Brc1ccc2c(c1)CNc1c(ncnc1N1CCOCC1)O2 returned HT1080NT lethal -14.0%, KB-V1 MDR tox inconclusive, DT40 TDP1 CPT 15.8µM*, HT1080 IDH1KD tx -23.7%, DT40 TDP1 no CPT inconclusive and KB-3-1 tox inactive.
`O=C1C[C@H]2C=CCc3cccc(c32)CN1Cc1ccc(Cl)cc1` gave KB-V1 MDR tox 18.4µM*, DT40 TDP1 CPT inconclusive, DT40 TDP1 no CPT 12.6µM* and KB-3-1 tox inactive.
CCCN1CNc2c(c(=O)[nH]c(=S)n2CCc2cccc(OC)c2)C1 was read as HT1080NT lethal 11.0%, DT40 TDP1 CPT -5.0%, HT1080 IDH1KD tx 3.5% and DT40 TDP1 no CPT inconclusive.
Screening COc1ccc(/C=N/Nc2cc(C)nc3ccc(OC)cc23)c(OC)c1 returned HT1080NT lethal 23.1µM*, KB-V1 MDR tox inconclusive, DT40 TDP1 CPT 11.6µM*, HT1080 IDH1KD tx 5.17µM*, DT40 TDP1 no CPT 5.8µM* and KB-3-1 tox inconclusive.
`CCN(CC)c1ccc(C(=O)NCc2ccc3c(c2)CCN3C(=O)c2ccccc2)cc1` gave KB-V1 MDR tox inactive, DT40 TDP1 CPT 20.6µM*, DT40 TDP1 no CPT 23.1µM* and KB-3-1 tox inactive.
CC(=O)Nc1ccc(S(=O)(=O)Nc2cccc(-c3csc(C)n3)c2)cc1 was read as HT1080NT lethal -26.8%, KB-V1 MDR tox inactive, DT40 TDP1 CPT 20.6µM*, HT1080 IDH1KD tx inconclusive, DT40 TDP1 no CPT inconclusive and KB-3-1 tox inactive.
O=C(NCc1nnc(SCc2ccc(F)cc2)n1-c1ccccc1)C12CC3CC(CC(C3)C1)C2 was read as HT1080NT lethal -26.2%, KB-V1 MDR tox 13µM*, DT40 TDP1 CPT 16.4µM*, HT1080 IDH1KD tx -19.6%, DT40 TDP1 no CPT 5.8µM* and KB-3-1 tox inconclusive.
`O=C(CN1C=NS(=O)(=O)c2ccccc21)Nc1ccc(Br)cc1` gave KB-V1 MDR tox inconclusive, DT40 TDP1 CPT 1.8%, DT40 TDP1 no CPT inconclusive and KB-3-1 tox inactive.
Screening C=CCOC(=O)C(C#N)c1nc2ccccc2nc1N1CCN(Cc2ccc3c(c2)OCO3)CC1 (stereo not drawn) returned HT1080NT lethal -1.8%, KB-V1 MDR tox 23.1µM*, DT40 TDP1 CPT inconclusive, HT1080 IDH1KD tx -3.0%, DT40 TDP1 no CPT inconclusive and KB-3-1 tox inactive.
For O=C(c1ccccc1)c1ccc2nc(N3CCN(C(=O)c4ccco4)CC3)c3nncn3c2c1 the results were HT1080NT lethal 5.7%, KB-V1 MDR tox inactive, DT40 TDP1 CPT 23.1µM*, HT1080 IDH1KD tx -9.0%, DT40 TDP1 no CPT 13µM* and KB-3-1 tox inactive.
N#CCCN(C(=O)COC(=O)CCc1c[nH]c2ccccc12)c1ccccc1 was read as HT1080NT lethal 1.1%, KB-V1 MDR tox inactive, DT40 TDP1 CPT 1.0%, HT1080 IDH1KD tx -0.6%, DT40 TDP1 no CPT -12.1% and KB-3-1 tox inactive.
COc1cc2nc(C#N)nc(N)c2cc1OC was read as HT1080NT lethal 21.5%, DT40 TDP1 CPT inconclusive, HT1080 IDH1KD tx 16.1% and DT40 TDP1 no CPT 20µM*.
`CCOC(=O)Cc1nnc2c(Nc3ccc(C)cc3)nc3nonc3n12` gave HT1080NT lethal -2.0%, KB-V1 MDR tox inactive, DT40 TDP1 CPT -22.8%, HT1080 IDH1KD tx -2.1%, DT40 TDP1 no CPT -20.3% and KB-3-1 tox inactive.
Screening CC1CC2(CCCC2)N(C(=O)c2ccccc2)Cc2ccccc21 (stereo not drawn) returned HT1080NT lethal -3.7%, KB-V1 MDR tox inactive, DT40 TDP1 CPT 9.2µM*, HT1080 IDH1KD tx -8.3%, DT40 TDP1 no CPT inconclusive and KB-3-1 tox inconclusive.
Screening O=C1NC[C@@H](CCCCN2CCN(CC3CCCCC3)C(=O)C2=O)N(CCC2CCCCC2)C1=O returned HT1080NT lethal 18.5%, KB-V1 MDR tox inconclusive, DT40 TDP1 CPT -1.3%, HT1080 IDH1KD tx 13.2%, DT40 TDP1 no CPT -17.1% and KB-3-1 tox inactive.
CCOc1ccc(CCNC(=O)CCc2c(C)nc3c(c(C)nn3-c3ccc(C)c(C)c3)c2C)cc1 was read as KB-V1 MDR tox inconclusive, DT40 TDP1 CPT 1.2%, DT40 TDP1 no CPT -2.3% and KB-3-1 tox inactive.
Screening CN(C)CCCNc1oc(-c2ccc(Cl)cc2)nc1S(=O)(=O)c1ccccc1 returned HT1080NT lethal -21.8%, KB-V1 MDR tox inactive, DT40 TDP1 CPT 14.6µM*, HT1080 IDH1KD tx -24.0%, DT40 TDP1 no CPT 16.4µM* and KB-3-1 tox inactive.
For O=c1[nH]c(O)c(/C=C2\C=Nc3ccc(Br)cc32)[nH]1 the results were HT1080NT lethal 2.8%, KB-V1 MDR tox inactive, DT40 TDP1 CPT -1.7%, HT1080 IDH1KD tx 1.1%, DT40 TDP1 no CPT -9.0% and KB-3-1 tox inactive.
For Cc1cc(C)c(CN2C(=O)c3ccccc3S(=O)(=O)c3ccc(C(=O)OCC4CCCO4)cc32)c(C)c1 (stereo not drawn) the results were KB-V1 MDR tox inactive, DT40 TDP1 CPT inconclusive, DT40 TDP1 no CPT inconclusive and KB-3-1 tox inactive.
